# In the library only some 2.3% were active in any assay of this set; here they are far more common.
# Ub-GFP proteasome – ubiquitin-GFP accumulation via proteasome inhibition; Ubiquitin-GFP reporter cells, proteasome inhibition, GFP fluorescence; response scale: untreated = 0%, 10 µM MG-132 = 100%; Potency, µM (series often up to 45.9 µM), inactives show at the top dose activation (GFP accumulation), most hits filed as activators; 67,000 tested, under 10 active; active = well fitted activation curve with a large enough effect, not every such curve was filed as active; inconclusive = small, poorly fitted or top-dose-only effect, or another doubt; inactive = no such curve, though single readings can be large or run the other way; note: potency is the fitted concentration of half-maximal effect
#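 U2OS cells stably expressing ubiquitin(G76V)-GFP, seeded overnight in 0.5% FBS medium, were exposed to compounds (qHTS, 46 uM to 2.9 nM) for 4 hr at 37 °C. GFP-positive cells were counted by laser cytometry (488 ex/515 em), normalized between basal and 10 uM MG-132.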
# ALOX15 inhib – blocks human 15-lipoxygenase activity | P16050 | purified 15hLO-1, xylenol orange hydroperoxide absorbance | Potency, µM (titrated, usually from 57.1 µM), without a hit: at the top dose activity change, negative = inhibition, actives largely listed as inhibitors | hit rate 1.4% among 74,000; note: potency is the fitted concentration of half-maximal effect; % is set by controls: 0 for no effect and ±100 for the full control effect; nearly all actives have a fitted effect of over 55% in size
# Target sequence (P16050 whole entry, looked up): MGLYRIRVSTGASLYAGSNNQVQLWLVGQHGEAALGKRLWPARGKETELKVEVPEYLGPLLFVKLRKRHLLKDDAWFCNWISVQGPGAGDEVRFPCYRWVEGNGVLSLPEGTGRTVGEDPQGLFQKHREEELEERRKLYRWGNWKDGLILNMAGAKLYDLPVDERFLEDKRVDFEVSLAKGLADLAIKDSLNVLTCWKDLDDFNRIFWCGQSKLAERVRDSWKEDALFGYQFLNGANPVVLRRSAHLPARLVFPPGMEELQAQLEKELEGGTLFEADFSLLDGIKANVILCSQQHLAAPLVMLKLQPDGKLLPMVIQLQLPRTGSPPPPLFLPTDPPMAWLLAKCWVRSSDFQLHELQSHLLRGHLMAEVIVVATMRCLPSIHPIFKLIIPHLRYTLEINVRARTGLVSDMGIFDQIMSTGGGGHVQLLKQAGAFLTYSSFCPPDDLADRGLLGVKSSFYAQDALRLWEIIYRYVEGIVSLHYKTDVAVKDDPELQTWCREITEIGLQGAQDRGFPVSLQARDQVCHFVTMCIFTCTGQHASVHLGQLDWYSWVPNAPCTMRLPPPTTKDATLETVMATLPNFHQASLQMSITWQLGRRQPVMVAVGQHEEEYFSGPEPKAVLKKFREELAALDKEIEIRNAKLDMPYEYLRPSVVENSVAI
#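 40 nM 15hLO-1 + cpd, 15 min RT; start w/ 50 uM AA (final), 6 min RT; stop/detect w/ 200 uM XO + 300 uM Fe(II) in 50 mM H2SO4, 30 min; A573/A405. Buffer 25 mM Hepes pH 7.5, 0.01% Triton X-100. No-enzyme wells as negative control.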
# 15-hLO-2 inh – inhibitors of human 15-lipoxygenase 2 (ALOX15B). O15296. purified 15hLO-2, xylenol orange hydroperoxide absorbance. Potency, µM (titrated, usually from 57.1 µM), inactives show at the highest dose activity change, negative = inhibition, hits mostly inhibitors. hit rate 0.56% among 110,000; note: potency is the fitted concentration of half-maximal effect; % is set by controls: 0 for no effect and ±100 for the full control effect; nearly all actives have a fitted effect of over 60% in size
#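 Enzyme 50 nM, AA 45 uM, 25 mM Hepes pH 7.5 + 0.01% Triton X-100; cpd preinc 15 min RT, rxn 90 min RT; stop/detect with 200 uM XO + 300 uM Fe(II) in 50 mM H2SO4, 30 min; A573/A405.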
# Tau fil binding – binds recombinant human tau filaments | hit rate 2% among 71,000 | Potency, µM (top dose mostly 57.1 µM), without a hit: at the highest dose activity change, negative = inhibition | recombinant tau filaments, thioflavin S fluorescence, 15 h; filaments grown with octadecylsulfate alongside compound | P10636;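 note: potency is the fitted concentration of half-maximal effect; % is set by controls: 0 for no effect and ±100 for the full control effect; actives lower thioflavin S fluorescence by blocking filaments or displacing dye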
#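 Tau 2 uM in ThS buffer dispensed; compound added; 60 uM ODS added (finals 1 uM tau, 30 uM ODS); 15 h 37 C; fluor ex450/em510.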
# HBB splice mod – alters splicing of the hemoglobin beta chain | AID 925 | Potency, µM (doses to about 46.1 µM), without a hit: top-dose activation, usual class: activators | hit rate 0.06% among 65,000 | HBB splicing reporter cell assay, activation; EGFP reporter with mutant IVS2-654 intron; response scale: normalised to 500 nM splice-correcting PNA; note: potency is the fitted concentration of half-maximal effect; 0% is about no effect
#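 HeLa cells stably expressing EGFP interrupted by mutant beta-globin intron 2 (IVS2-654), 500/well in 2% FCS. Treated with compound for 2 days at 37C. Splicing correction scored as total well GFP intensity (488 nm excitation, 500-520 nm emission); 500 nM antisense PNA served as control.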
# Epigenetic mod – epigenetic modulators derepressing GFP locus in mouse cells; Potency, µM (titrated, usually from 46.1 µM), for inactives: at the top dose GFP derepression (activation); mouse C127i GFP locus derepression, cytometry, 30 h; hit rate 0.09% among 68,000; note: % of control where 0% means no effect
#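 Murine C127i mammary cells carrying a silenced, stably integrated CMV-driven GFP reporter were treated with compound for 30 hours at 37 C. After PBS washes, GFP-positive cells were counted by laser-scanning microplate cytometry.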
# * marks the source's active call; other numbers are inactive results; ? = inconclusive; . = no result shown; [ ] = another dose, or the depositor's remark. Unless noted, calls come from the whole dose curve; as a rule, active = well fitted curve in the direction sought with a large enough effect; inconclusive = small, poorly fitted or top-dose-only effect, or another doubt; inactive = no such curve, though single readings can be large; an effect the other way counts as inactive or inconclusive.
SMILES,Ub-GFP proteasome,ALOX15 inhib,15-hLO-2 inh,Tau fil binding,HBB splice mod,Epigenetic mod
Cc1[nH]c2ccccc2c1Cc1nnc(SCC(=O)NCc2ccco2)o1,3%,13µM*,-6%,79%,-1%,-2%
O=C(N/N=C\c1ccccc1O)c1ccccc1O,1%,-17%[25.6 µM],13%,32µM*,.,0%
COc1cc(C2SCCCCCCCCCCSC(c3ccc(O)c(OC)c3)SCCCCCCCCCCS2)ccc1O (centres undefined),3%[9.17 µM],-4%[11.4 µM],-4%[11.4 µM],3%[11.4 µM],4%[9.22 µM],0%[9.22 µM]
O=S(=O)(Nc1ccc2c(c1)OCCO2)c1cccc2nsnc12,13%,6%,-7%,-18%,-1%,0%
c1ccc(C2=NN[C@@H]3c4ccccc4-c4ccccc4N3C2)cc1,3%[9.17 µM],?,-5%[11.4 µM],4µM*,6%[9.22 µM],6%[9.22 µM]
CCc1nnc(NS(=O)(=O)c2ccc(NC(=S)NC(=O)/C=C/c3ccc(C(C)C)cc3)cc2)s1,.,.,25µM*,.,.,.
Cc1ccc2c(C)ccc(O)c2n1,.,.,0%,.,.,.
CC(C)[N+]1(C)[C@@H]2CC[C@H]1CC(OC(=O)[C@@H](CO)c1ccccc1)C2 (some centres undefined),7%,7%[25.6 µM],13%,?,0%[20.6 µM],-1%
Oc1ccccc1C(=S)N1CCCCCC1,-11%,?,-13%,25µM*,0%,0%
Cn1c(=O)c2[nH]c(CCC(=O)O)nc2n(C)c1=O,11%[9.17 µM],-6%[11.4 µM],-4%[11.4 µM],7%[11.4 µM],4%[9.22 µM],-2%[9.22 µM]
COc1ccc(N2CCN(CCCNC(=O)CC3Oc4ccc(C)cc4NC3=O)CC2)cc1 (centres undefined),-4%,-28%,15%,25µM*,-1%,.
NCCSCCc1ccccc1,3%[9.17 µM],7%[11.4 µM],-3%[11.4 µM],5%[11.4 µM],-1%[9.22 µM],0%[9.22 µM]
CC(C)(C)c1c2c(c(C(C)(C)C)c3c1OCN(Cc1ccccc1)C3)OCN(Cc1ccccc1)C2,-5%[9.17 µM],?,-2%[11.4 µM],-3%[11.4 µM],-1%[9.22 µM],0%[9.22 µM]
Cc1ccc(-c2cc(C(=O)NCc3ccco3)c3ccccc3n2)o1,-9%,?,.,-6%,-1%,1%
CCC(c1nnnn1CC1CCCO1)N(CCN1CCOCC1)Cc1cc2cc(C)ccc2[nH]c1=O (centres undefined),-2%,3.2µM*,36%,29%,0%[57.5 µM],1%
O=C1/C(=C/c2ccc(N3CCOCC3)o2)SC(=Nc2ccccc2)N1CCc1c[nH]c2ccccc12,.,.,4µM*,.,.,.
O=C1c2ccccc2C(Nc2ccc(F)c(Cl)c2)N1Cc1ccco1 (centres undefined),-3%,?,.,13µM*,-1%,3%
CCC(=Nc1ccc(N)cc1)C1=C(O)C(C(=O)OC)C(C)(C)CC1=O (centres undefined),2%,-21%,-10%,16µM*,-1%[57.5 µM],7%
CC1CCC2C(=O)N3C(CCC(C)C3c3ccc(-c4ccco4)cc3)C(=O)N2C1c1ccc(-c2ccco2)cc1 (centres undefined),.,2.5µM*,.,.,3%[9.22 µM],.
O=C(NCc1ccco1)c1cccc2ccccc12,8%,-4%,-3%,-3%,.,1%
COCCn1c(=O)c(-c2cccs2)nc2cnc(Oc3ccc(OC)cc3)nc21,6%,-16%,-13%,?,0%,0%[9.22 µM]
CNC(=O)COC(=O)c1cc(=O)[nH]c2ccccc12,.,.,-1%,.,.,.
CC(=O)N1CCN(c2ccc(NCc3ccc4c(c3)OCO4)cc2)CC1,-9%,?,13µM*,?,0%,-4%
Cc1cc(C)c2nc(-c3ccccn3)cc(C(=O)Nc3cc(C)on3)c2c1,11%,-5%,-3%,230%,0%,-2%
CC1CC(C)CN(CCC(=O)Nc2cccc(Cl)c2)C1 (centres undefined),-4%,2%,48%,20µM*,-1%,0%
CCN(CC)c1ccc(/C=C(/C#N)c2nc3ccccc3[nH]2)c(OC(C)C)c1,.,.,20%,.,.,.
O=c1c(-c2ccccc2)nc2cncnc2n1Cc1ccccc1Cl,6%,4%,4%,?,0%,14%[9.22 µM]
Cc1ccnc(NC(=O)C2CCN(S(=O)(=O)c3cccc4nsnc34)CC2)c1,10%,-4%,-2%,-86%,-1%,0%
O=c1c(-c2ccc(F)cc2)nc2cnc(N3CCOCC3)nc2n1Cc1ccc(F)cc1,5%,-3%,-8%,-1%,1%,0%[9.22 µM]

# High-throughput results from PubChem BioAssay.
